# Measurements taken from the supplement of paper PMC6555819.
# Columns and labels:
# Assay in all cases: PBM binding z-score (relative to random genomic background probes); higher = stronger binding; sequences stand for … in GC…GCGATTGACAGCGTAGAATGAAGG
# [1] = test system: PPARg:RXRa DBDmut IVT, anti-RXR (DBD mutation: RXRa K156A/R161A, NR concentration 270 nM, RXRa partner concentration 90 nM)
# In short: (§1)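 Binding buffer was PBS pH 7.4 with 2% milk, 0.02% Triton X-100, 1 mM DTT, 0.2 mg/mL BSA and 0.4 mg/ml salmon testes DNA. In it, ligand-free nuclear receptor dimers were incubated 1 h on custom Agilent 4×180K protein-binding microarrays carrying double-stranded probes. Antibodies against each partner (one per run) detected binding, and z-scores were calculated against random background probes after regression normalization of scanned fluorescence.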
# [2] = test system: PPARg:RXRa IVT, anti-PPARg (NR concentration 270 nM, RXRa partner concentration 90 nM)
# In short: as §1
# [3] = test system: PPARg DBDmut:RXRa IVT, anti-PPARg (DBD mutation: PPARg1 K132A/R137A, NR concentration 270 nM, RXRa partner concentration 90 nM)
# In short: as §1
# [4] = test system: PPARg DBDmut IVT, anti-PPARg (DBD mutation: PPARg1 K132A/R137A, NR concentration 270 nM)
# In short: as §1
# [5] = test system: PPARg homodimer (NR concentration 180 nM)
# In short: as §1
# [6] = test system: PXR:RXRa (NR concentration 270 nM, RXRa partner concentration 90 nM)
# In short: as §1
# [7] = test system: PXR homodimer (NR concentration 270 nM)
# In short: as §1
# [8] = test system: RARa:RXR (NR concentration 270 nM, RXRa partner concentration 90 nM)
# In short: as §1
# [9] = test system: RARa homodimer (NR concentration 270 nM)
# In short: as §1
# [10] = test system: RARb:RXRa (NR concentration 270 nM, RXRa partner concentration 90 nM)
# In short: as §1
# [11] = test system: RARb homodimer (NR concentration 270 nM)
# In short: as §1
# [12] = test system: RARg:RXRa (NR concentration 270 nM, RXRa partner concentration 90 nM)
# In short: as §1
# [13] = test system: RARg homodimer (NR concentration 270 nM)
# In short: as §1
# [14] = test system: RXRa DBDmut IVT, anti-RXR (DBD mutation: RXRa K156A/R161A, NR concentration 90 nM)
# In short: as §1
# [15] = test system: RXRa homodimer (NR concentration 180 nM)
# In short: as §1
# [16] = test system: THRa:RXRa (NR concentration 90 nM, RXRa partner concentration 90 nM)
# In short: as §1
# [17] = test system: THRa homodimer (NR concentration 90 nM)
# In short: as §1
# [18] = test system: VDR homodimer (NR concentration 270 nM)
# In short: as §1
Sequence,PBM binding z-score [1],PBM binding z-score [2],PBM binding z-score [3],PBM binding z-score [4],PBM binding z-score [5],PBM binding z-score [6],PBM binding z-score [7],PBM binding z-score [8],PBM binding z-score [9],PBM binding z-score [10],PBM binding z-score [11],PBM binding z-score [12],PBM binding z-score [13],PBM binding z-score [14],PBM binding z-score [15],PBM binding z-score [16],PBM binding z-score [17],PBM binding z-score [18]
TCTCGGAGGACACAAAAGGTCAGAGCTCGACATC,1.53,1.65,-0.0324,-0.692,3.51,3.82,0.682,4.29,1.33,4.08,4.4,4.67,4.91,1.15,3.9,3.41,1.1,1.02
CGTCCAAGGTCAGCAGGTTAGTGAAAGCGACGTG,2.23,2.41,-0.261,-0.686,3.19,2.75,0.49,3.24,0.634,4.85,4,5.37,6.05,2.64,4.17,3.57,2.06,1.76
AGTCAAAGTTAAGGACGAGGTAACGTAAAGCACG,-0.606,0.576,-0.425,0.362,-0.757,-0.127,0.18,1.19,0.205,0.889,0.455,0.647,0.899,-0.752,0.474,3.19,2.65,-0.263
TTTTGTAGATCAGCAGGTTAAGAAAGCTGGCCAA,0.508,1.04,-0.105,0.632,0.357,0.0195,-0.117,0.084,0.0423,0.0903,0.145,-0.111,-0.252,-0.708,0.104,0.144,-0.308,-0.168
TCGAGTAGGTTAGGGGGATTCAGAATGGCGTCGA,2.93,3.21,2.69,5.71,1.41,1.2,0.466,0.482,0.665,1.19,0.809,0.0898,0.376,0.668,0.485,0.871,1.01,0.42
TTACCAAGGTGAAGGCCGTTGATCCCTCTGTAGA,1.67,2.18,-0.266,0.1,0.061,0.0988,-0.493,0.33,-0.621,1.34,0.648,0.161,0.236,-0.411,0.286,1.57,0.252,-0.421
AGTCAAAGTTCAGCTAGGTAACGTAAGATATGCT,0.153,2.1,0.968,0.836,1.67,3.01,1.8,2.29,1.19,4.37,3.28,4.23,5.17,3.2,2.96,2.46,0.0376,2.26
ATATGTAGGTTACATCCGGGTCATTCACGCTATG,7.63,7.57,6.55,5.07,5.81,4.01,1.48,4.11,1.52,2.41,2.82,4,2.31,1.39,3.38,3.86,2.6,3.12
TAGCCTAGGTCATGGGCTAGTATACCACGCGAAC,1.15,3.37,0.577,-0.926,1.36,1.6,-0.606,2.74,-0.439,3.86,2.79,4.26,4.32,-0.132,3.45,3.07,0.81,0.156
TCTATTAGTTGAAGGGCAACCTACGAGTCCGTTT,2.23,0.488,0.411,0.817,1.5,0.858,1.18,0.893,1.08,1.57,1.2,0.698,0.806,1.51,0.858,0.233,-0.0206,1.42
CTCGAAAGGTCGTGCTCAGGTGATTATACCAAAC,0.733,1.72,1.57,0.403,2.1,3.55,0.276,4.32,0.268,3.86,2.98,4.97,4.05,2.27,4.89,3.89,1.39,1.25
ACTAGTTGGTCAGATGAGGTCACACACAATTCGG,1.63,2.78,1.26,1.93,3.45,5.55,2.21,4.72,2.3,3.3,4.39,3.94,3.9,1.44,4.3,4.8,4.95,4.21
ATATGTAGGTTAAGGTTCATTCAGGTTGGTTCGC,7.08,7.48,4.12,3.24,3.29,4.08,5.13,3.48,1.87,2.21,2.18,2.48,1.47,3.2,3.38,2.49,1.4,6.72
CAAACTAGGTCACAGAGGTCAAAGGCCGTGCGTA,8.7,8.85,6.92,3.61,5.45,6.54,10.8,7.58,2.81,5.22,5.17,7.3,7.71,3.23,8.06,4.42,2.89,6.86
CAAACTAGGTCACCGAGGTCAAAGTCCGTGCGTA,8.69,9.03,4.5,2.89,5.36,6.93,12.2,7.45,1.57,5.18,5.47,6.99,7.18,3.46,7.09,4.93,4.37,7.68
